High-throughput results from PubChem.
Shown are actives, neighbours in structure and some others; about 2.3% of the full set was active somewhere.
CHO-K1 Ca PAM: nonselective calcium activators in parental CHO-K1 cells, primary screen, counter-screen for M1 PAM project, cell-based, Fluo-8 calcium fluorescence, full deck, 1536-well. ATP EC20; 0% at ATP EC20, 100% at ATP max. activation, % at 3 µM. 360,000 compounds, 0.02% hits;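 active = activation above the run cutoff, the mean activation of all test compounds plus 3 SD, cut at about 40% in these data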;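 also: peak over basal fluorescence ratio in a 140 s read after ATP addition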
CHO-K1 Ca antag: nonselective inhibitor or artifact in parental CHO-K1 cells; ATP-induced calcium, Fluo-8 fluorescence; inhibition, % at 3 µM; 360,000 compounds, 0.6% hits; AID 602250;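 active = inhibition above a per-plate cutoff, the plate's mean sample inhibition plus 3 SD, cut at about 24% in these data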;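 also: 0% = DMSO plus EC80 ATP and 100% = DMSO alone without ATP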
M1 PAM: human M1 muscarinic receptor positive allosteric modulators, primary screen, CHO-K1 cells, Fluo-8 calcium fluorescence, 1536-well. Muscarinic acetylcholine receptor M1 (Homo sapiens), P11229. CHO-K1 hM1, ACh EC20; 0% = ACh EC20, 100% = maximal ACh. activation, % at 3 µM. 360,000 compounds, 0.088% hits. AID 588819, 2011; in the data active = activation above about 19%, passing the limit was not always enough
Target sequence (P11229 whole entry, looked up): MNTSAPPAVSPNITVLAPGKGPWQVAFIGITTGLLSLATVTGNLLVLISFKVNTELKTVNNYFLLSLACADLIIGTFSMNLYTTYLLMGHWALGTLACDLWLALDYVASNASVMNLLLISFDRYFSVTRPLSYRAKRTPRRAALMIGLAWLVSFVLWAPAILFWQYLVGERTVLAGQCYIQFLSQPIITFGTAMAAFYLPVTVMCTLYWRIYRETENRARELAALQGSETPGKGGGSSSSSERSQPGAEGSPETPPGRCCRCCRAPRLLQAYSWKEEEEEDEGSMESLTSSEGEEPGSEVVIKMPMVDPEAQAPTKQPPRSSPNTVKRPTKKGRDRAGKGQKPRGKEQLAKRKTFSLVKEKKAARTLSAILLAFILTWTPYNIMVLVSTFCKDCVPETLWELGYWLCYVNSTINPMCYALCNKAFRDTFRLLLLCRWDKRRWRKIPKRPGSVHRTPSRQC
CHRM1 agonist: human M1 muscarinic receptor agonists, primary screen, Fluo-8 calcium fluorescence, CHO-K1 cells, HTS; CHO-K1 hM1, agonist mode; 0% DMSO, 100% acetylcholine EC100; activation, % at 3 µM; 360,000 compounds, 0.33% hits;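 active = activation above the run's mean compound activation plus 3 SD, cut at about 16% in these data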;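 also: peak over basal fluorescence ratio within a 140 s kinetic read after compound addition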
M1 antag: human M1 muscarinic receptor antagonists, primary screen, CHO-K1 cells, Fluo-8 calcium fluorescence, 1536-well; Muscarinic acetylcholine receptor M1 (Homo sapiens), P11229; CHO-K1 hM1, ACh EC80 antagonist; inhibition, % at 3 µM; 360,000 compounds, 1.3% hits; AID 588852, 2011;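 active = percent inhibition above its own plate's cutoff, namely the mean of that plate's compound wells plus 3 SD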;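 also: peak over basal fluorescence ratio during 140 s after agonist addition; 0% = ACh EC80 plus DMSO and 100% = DMSO alone without agonist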
CHO-K1 Ca ag: counter-screen for M1 agonists: effect in parental CHO-K1 cells; Fluo-8 calcium fluorescence; scaled to maximal ATP response, vehicle zero; activation, % at 3 µM; 360,000 compounds, 0.48% hits; AID 602248, 2012; in the data active = activation above about 15%;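 also: untransfected CHO-K1 host cells lacking M1 receptor as counterscreen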
Starred values were filed as active, the others as inactive; / = no result shown; ! = repeats disagree.

SMILES | CHO-K1 Ca PAM | CHO-K1 Ca antag | M1 PAM | CHRM1 agonist | M1 antag | CHO-K1 Ca ag
CCN(CC)CC#CCC(O)(c1ccccc1)C1CCCCC1 (stereo unspecified) | -6.0 | 18.8 | -38.0 | -15.2 | 98.8* | 16.1*
N#C/C(=C\c1ccc(N2CCOCC2)o1)C(=O)NCCc1ccccc1 | -7.3 | 14.5 | -17.0 | 21.0* | 8.6 | 23.2*
Cn1ncc(Cl)c1C(=O)N1CCN(S(=O)(=O)c2ccc(Cl)s2)CC1 | 10.0 | -2.5 | 10.2 | -2.1 | -9.8 | 2.1
Cc1nc2ncnn2c(N2CCN(C(c3ccccc3)c3ccccc3)CC2)c1C | 3.7 | -25.9 | -2.2 | -9.7 | -2.0 | 1.8
Cc1cc(OCC(O)CN2CCCC2)cc(C)c1Cl (stereo unspecified) | 14.4 | -7.9 | 1.4 | -2.8 | -4.5 | 3.2
CCC1CCCCN1CCCNC(=O)Cn1ncc2c(C)n(Cc3ccccc3Cl)c(C)c2c1=O (stereo unspecified) | 2.6 | -2.0 | -30.2 | -14.2 | 44.4* | -0.1
COc1cc2c(Cc3ccccc3)cncc2cc1O | 1.0 | -8.1 | -5.3 | 3.5 | 1.0 | 3.4
OCC1(Cc2ccc(Cl)cc2)CCN(Cc2ccccc2F)CC1 | -0.9 | -0.3 | -10.8 | -8.1 | 9.3 | 2.0
CC(C)(C)c1csc(NC(=O)C2=COCCO2)n1 | -20.4 | -8.5 | -15.4 | -5.8 | 39.6* | 0.0
Cc1cc(C)c2c(c1)/C(=N/NC(=O)c1cc(C)oc1C)CCC2 | 6.7 | 6.6 | -1.5 | -5.3 | -1.5 | 0.2
COc1ccc(NC(=O)CS(=O)(=O)c2cn(CC(=O)N3CCOCC3)c3ccccc23)cc1 | 17.6 | -9.1 | 9.6 | 0.7 | -11.3 | 4.7
CC(=O)Oc1ccc(C(=O)Cc2ccccn2)c(O)c1 | -10.6 | 24.2* | -2.8 | -1.8 | 13.6 | -0.6
COc1ccc(C(=O)Nc2c3c(nn2-c2ccc([N+](=O)[O-])cc2)CS(=O)(=O)C3)cc1 | 0.5 | 7.5 | 2.7 | 3.8 | -1.8 | 17.9*
Cc1sc2nc(CN3CCOCC3)nc(N3CCC(C(N)=O)CC3)c2c1C | -15.9 | 25.1* | 12.6 | 0.8 | -12.5 | 0.1
Cc1ccccc1C(=O)NNC(=S)NC(=O)c1ccc(Cl)cc1Cl | -13.3 | 12.2 | -24.8 | 85.3* | 17.6 | 88.8*
CCN(CC)CCCNC(=O)/C(=C\c1cccn1C)NC(=O)c1cccs1 | 16.4 | -8.2 | 6.8 | -6.8 | -8.2 | 1.0
CC(Sc1ccc(Cl)cc1)C(=O)N(C)CC(=O)Nc1ccc(N2CCOCC2)cc1 (stereo unspecified) | -10.3 | 4.6 | -7.1 | -1.7 | 18.4* | 1.9
Cc1cccc(C(=O)NCC(=O)N2CCN(c3ccc(Cl)cc3)CC2)c1 | 12.5 | -13.0 | 1.1 | 0.2 | 2.6 | 15.9*
Cc1c(N(C)S(=O)(=O)c2ccc(Cl)c(C(=O)N3CCC(C(N)=O)CC3)c2)c(=O)n(-c2ccccc2)n1C | 11.7 | -10.0 | 14.5 | 0.4 | -15.4 | 1.4
Cc1ccc(Cl)cc1N1CCN(C(=O)C2CCN(S(=O)(=O)c3c(C)nn(C)c3C)CC2)CC1 | -1.5 | 16.0 | -20.2 | 9.5 | 21.7* | 12.4
COC(=O)C(NC(C)=O)(Nc1ccc(C)cn1)C(F)(F)F (stereo unspecified) | 11.7 | -1.2 | 8.6 | -4.1 | -13.0 | 0.3
CCOc1ccc(S(=O)(=O)N2CCOCC2)cc1NC(=O)CN1C(=O)NC(CC)(c2ccccc2)C1=O (stereo unspecified) | 3.2 | -0.1 | -1.7 | -2.5 | 5.8 | 1.5
CN(C)C1=NC[C@H](Cc2ccccc2)N1CCCC1CCCC1 | 0.0 | -4.1 | -9.4 | -8.8 | 11.3 | 2.5
COc1ccc(NC2=CC(c3cccc(OC)c3)N(c3ccc(OC)cc3)C2=O)cc1 (stereo unspecified) | 11.1 | 36.7* | -8.5 | 9.3 | 46.9* | 8.8
C[N+]1(CCCOC(=O)C2(c3ccccc3)CCCC2)CCOCC1 | -7.0 | 6.7 | -23.2 | -8.8 | 100.0* | -0.1
SMILES | CHO-K1 Ca PAM | CHO-K1 Ca antag | M1 PAM | CHRM1 agonist | M1 antag | CHO-K1 Ca ag
CC(C)C[C@H](NC(=O)c1[nH]cnc1C(=O)Nc1ccc(CNC(=O)OC(C)(C)C)cc1)C(=O)OC(C)(C)C | 47.7* | -29.1 | -7.4 | -0.9 | 24.0 | 0.1
CCCCC1CCC(C(=O)N(CCOC)c2c(N)n(CCCC)c(=O)[nH]c2=O)CC1 (stereo unspecified) | 24.1 | -5.0 | 10.3 | -2.7 | -12.9 | 1.3
C=CCNc1ncnc2c1ncn2[C@H]1CN(CCOC)C[C@@H](CO)O1 | 18.3 | -0.9 | 7.1 | -1.5 | -6.8 | 1.0
CCOC(=O)c1ccc(NC(=S)NC2CCCC2)cc1 | -11.8 | 16.9 | -3.5 | -6.9 | 7.3 | 6.4
CC(=O)NC(c1ccc(F)c(F)c1)c1nc(-c2ccccc2C)cs1 (stereo unspecified) | 5.5 | -1.5 | 7.8 | 0.7 | -8.2 | 0.0
CC1(Br)C(Sc2ccccc2[N+](=O)[O-])=Nc2ccccc21 (stereo unspecified) | 14.8 | -29.9 | / | / | / | 1.8
CCNC(=O)C1CCCN(C(=O)c2cnc3ccccc3n2)CC1 (stereo unspecified) | 7.5 | 1.4 | 1.6 | -2.3 | -5.9 | 0.2
N#Cc1c(N)[nH]c(C(=O)c2ccccc2)c1-c1ccccc1Br | -7.1 | -1.4 | / | / | / | 2.3
O=C(C1CCCCC1)N1CCC2CC1c1cc(-c3ccc4c(c3)OCO4)ccc12 (stereo unspecified) | 12.8 | 16.1 | -18.2 | -4.6 | 35.1* | 4.0
CN(C(=O)c1ccc2c(c1)SC1=NS(=O)(=O)CCN12)C(c1ccccc1)c1ccccc1 | 5.0 | 2.7 | -20.8 | -8.0 | 41.0* | 4.2
CCOC(=O)c1cc[nH]c1C | 5.5 | -1.6 | -2.8 | -6.6 | 2.8 | -0.1
C=CCn1c(SCC(=O)Nc2cc(C)on2)nc2ccccc21 | -3.0 | -4.0 | 0.3 | -7.9 | -12.7 | -0.1
CC(=O)c1c(C)[nH]c(C(=O)CN(C)CC(=O)Nc2ccccc2Cl)c1C | 8.9 | -7.2 | -11.1 | 4.9 | 4.9 | 5.9
CSCCC(NC(=O)c1ccc(Cl)cc1Cl)C(=O)NCc1ccccn1 (stereo unspecified) | 16.7 | 35.4* | 6.9 | -2.8 | -11.7 | 0.1
CN(C)CCCC1Sc2ccccc2Sc2ccccc21 (stereo unspecified) | 10.9 | 0.9 | -24.8 | -3.4 | 76.1* | 2.7
CCOC(=O)c1ccc(NC(=O)C2CCCN(S(=O)(=O)c3ccc(F)cc3)C2)cc1 (stereo unspecified) | -0.9 | 6.4 | -17.1 | 1.5 | 47.7* | 10.1
COc1cccc(C(C)NC(=O)c2ccncc2)c1 (stereo unspecified) | -4.6 | -0.5 | 6.2 | -0.9 | -15.8 | 0.0
